Sampled rows, rich in hits. Any-hit rate of the full collection: about 12%.
Cav3 T inh – inhibitors of human Cav3.2 T-type calcium channel; AID 449739; B-score at 10 µM; Cav3.2-expressing cells, Fluo-4 calcium fluorescence FDSS; hits give low values; O95180; 100,000 tested, 4% active;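 active = single-dose well whose peak fluorescence ratio is a statistical outlier from its plate by either plate-standardised score or position-corrected B-score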
DAT uptake mod – human DAT dopamine uptake with cocaine, either direction. Q01959. B-score at 10 µM. LLC-PK1 hDAT cells, [14C]-dopamine uptake with cocaine IC80; actives deviate in either direction. AID 449768. 110,000 tested, 1.3% active;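 active = Z score or B-score, a plate-position-corrected score, falls beyond the plate's 99.7% confidence bounds, in either direction; inactive = both scores lie inside the 99.7% bounds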
Target sequence (Q01959 whole entry, looked up): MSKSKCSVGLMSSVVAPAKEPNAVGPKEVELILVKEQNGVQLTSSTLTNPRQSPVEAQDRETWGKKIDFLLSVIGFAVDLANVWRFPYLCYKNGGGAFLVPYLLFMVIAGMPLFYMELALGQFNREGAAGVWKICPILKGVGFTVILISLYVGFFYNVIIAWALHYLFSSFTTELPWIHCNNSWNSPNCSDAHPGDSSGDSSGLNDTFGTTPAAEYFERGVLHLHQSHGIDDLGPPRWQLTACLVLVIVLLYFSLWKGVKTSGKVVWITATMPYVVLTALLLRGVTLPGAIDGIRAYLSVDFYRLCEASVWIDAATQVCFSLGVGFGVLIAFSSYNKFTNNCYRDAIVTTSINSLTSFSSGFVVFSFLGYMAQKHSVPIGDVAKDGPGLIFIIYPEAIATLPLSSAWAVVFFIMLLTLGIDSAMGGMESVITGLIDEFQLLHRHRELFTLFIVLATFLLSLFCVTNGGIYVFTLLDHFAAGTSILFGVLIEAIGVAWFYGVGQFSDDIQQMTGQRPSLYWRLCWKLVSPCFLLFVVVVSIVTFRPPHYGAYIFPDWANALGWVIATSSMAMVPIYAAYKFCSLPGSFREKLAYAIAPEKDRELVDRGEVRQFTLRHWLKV
PLAP act – human PLAP activation; P05187; purified PLAP enzyme, luminescent substrate read-out; hits give high values; activation fold at 20 µM; 96,000 tested, 1.2% active; AID 696; in the data active = activation fold above about 2
D1 allo mod – D1 dopamine receptor (human) allosteric modulation; P21728; B-score at 10 µM; HEK293 D1, CRE-luciferase, dopamine EC30 potentiation; actives deviate in either direction; 58,000 tested, 5.9% active;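 active = luminescence count or its row- and column-corrected plate score outside the 99.7% band of the plate's sample wells, on either side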
PostGolgi ctrl – growth of the yeast control strain, post-Golgi counter-screen. efflux-deficient yeast background strain, growth absorbance A615, 16 h. inhibition, % at 10 µM. AID 738. 98,000 tested, 5% active
PostGolgi yeast – growth inhibition of a yeast mutant, post-Golgi transport screen; post-Golgi transport phenotypic cell assay; inhibition, % at 10 µM; 98,000 tested, 0.9% active; AID 739;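 note: yeast cells grown in 1536-well plates; yeast grown about 18 h at 30C before absorbance read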
Large screens that a line does not name were inactive. Cut-off read from the data, not from the text of the source, unless noted: active = inhibition above about 30%; inactive = the rest.

CNC(=O)c1sc(N2N=C3/C(=C/c4ccccc4)CCCC3C2c2ccccc2)nc1C (stereo not drawn)	Cav3 T inh -4.4 (no result: D1 allo mod)
CCOn1c(=O)c(-c2cccs2)[n+]([O-])c2ccccc21	PostGolgi ctrl 42 (no result: D1 allo mod)
CCCNS(=O)(=O)c1cccc(C(=O)NC2CCCc3ccccc32)c1 (stereo not drawn)	none (no result: D1 allo mod)
CCOC(=O)c1ccccc1NC(=O)CSc1nnc(COc2ccccc2C)n1C	Cav3 T inh -4.6, PostGolgi ctrl 38
CCC(C)(C)n1nnnc1CN1CCC(c2nc3ccc(C)cc3[nH]2)CC1	PLAP act 2.3
O=C(c1ccco1)N1CCN(c2nnc(-c3ccccc3)c3ccccc23)CC1	none (no result: D1 allo mod)
O=[N+]([O-])c1ccc(Cl)c(/C=N/NC(=S)Nc2ccccc2)c1	none (no result: D1 allo mod)
COCC(C)n1c(C)cc(C(=O)COc2ccc(S(=O)(=O)N3CCOCC3)cc2Cl)c1C (stereo not drawn)	PLAP act 2 (no result: D1 allo mod)
COc1ccc(OC)c(CCNC(=O)CS(=O)(=O)Cc2nc(-c3ccccc3C)oc2C)c1	PostGolgi ctrl 37 (no result: Cav3 T inh, DAT uptake mod)
Cc1ccc(C(=O)NNC(=S)NC(=O)c2ccc(Cl)cc2Cl)cc1	none (no result: D1 allo mod)
Cc1nn(Cc2ccccc2)c2sc(C(=O)N3CCN(Cc4ccc5c(c4)OCO5)CC3)cc12	Cav3 T inh -4.3
CCCCCn1c(CN2CCN(c3cccc(Cl)c3)CC2)nc2c1c(=O)n(C)c(=O)n2C	none (no result: PostGolgi ctrl, PostGolgi yeast)
Cc1ccc(-c2nc(CSCC(=O)NCCN3CCN(Cc4ccccc4)CC3)c(C)o2)cc1	PostGolgi ctrl 38
O=[N+]([O-])c1ccc(OC/C=C2\Oc3ccc([N+](=O)[O-])cc3C2N2CCOCC2)cc1 (stereo not drawn)	PostGolgi ctrl 35 (no result: D1 allo mod)
O=c1oc2c(CN3CCCCC3)c(O)ccc2cc1-c1nc2ccccc2[nH]1	PLAP act 2.2 (no result: Cav3 T inh, DAT uptake mod, PostGolgi ctrl, PostGolgi yeast)
Cn1c(=O)n(CCN2CCOCC2)c(=O)c2c1nc1n2CCN1c1ccccc1	none (no result: Cav3 T inh, DAT uptake mod, PLAP act, PostGolgi ctrl, PostGolgi yeast)
Cc1[nH]c2ccc(C(=O)OCCN(C)C)cc2c1C	D1 allo mod -4
Cc1ccnc(NCn2nnc3ccccc32)c1	none (no result: D1 allo mod)
O=C(c1ccco1)N1CCN(S(=O)(=O)c2cccc(C(F)(F)F)c2)CC1	DAT uptake mod -1.8
CCOc1cc(CNc2ccc(Br)cc2)cc(Br)c1OCC(=O)NC(C)(C)C	none (no result: D1 allo mod)
CCc1c(C(=O)N/N=C/c2ccc(C)o2)csc1C	none (no result: PLAP act, D1 allo mod, PostGolgi ctrl, PostGolgi yeast)
O=c1oc2c(CN3CCOCC3)c(O)ccc2c2c1CCC2	none
COc1cc(OC)cc(C(=O)N2CCC(n3c(C)nc4cc(F)ccc43)CC2)c1	none (no result: Cav3 T inh, DAT uptake mod)
CCCCCCOC(=O)C(C#N)c1nc2ccccc2nc1N1CCOCC1 (stereo not drawn)	none
Cc1cc(N2C(=O)C(=O)/C(=C(/O)c3ccc(F)cc3)C2c2cccc(Br)c2)no1 (stereo not drawn)	none
COCCn1c(C)cc(C(=O)COC(=O)CCc2ccc(S(=O)(=O)N3CCOCC3)cc2)c1C	none
NC(=O)CC(NC(=O)Cc1ccc(Br)cc1)c1ccc(NCc2ccc(F)cc2)c([N+](=O)[O-])c1 (stereo not drawn)	none (no result: PLAP act, D1 allo mod, PostGolgi ctrl, PostGolgi yeast)
CCOC(=O)Nc1nnc(-c2ccc(OC)c(OC)c2)s1	none
CCOC(=O)N1CCC(n2c(SCC(=O)NCCC3=CCCCC3)nc3ccccc3c2=O)CC1	Cav3 T inh -5.1 (no result: D1 allo mod)
Cc1sc(NC(=O)CN2CCOCC2)c(C(=O)c2ccccc2)c1C	PostGolgi yeast 35 (no result: D1 allo mod)
N#Cc1ccccc1Sc1ccccc1C(=O)Nc1ccc(Br)cc1	PostGolgi ctrl 37 (no result: Cav3 T inh, DAT uptake mod, D1 allo mod)
Cc1cccc(S(=O)(=O)Nc2cccc(-c3cn4ccsc4n3)c2)c1	PostGolgi ctrl 46
O=C(c1ccc(Cl)cc1)c1ccccc1C(=O)N1CCOCC1	none
Cc1cc(C)nc(Nc2ncc(O)n2-c2ccc(C)c(C)c2)n1	PLAP act 2.6 (no result: D1 allo mod)
Cc1ccc(-c2noc(CN3CCCCC3)n2)cc1	none (no result: D1 allo mod)
Cc1ccc(C)c(S(=O)(=O)Nc2ccc3scnc3c2)c1	Cav3 T inh -4.57, PostGolgi ctrl 49.5
COc1ccc(-c2nc(N)ncc2-c2csc(C)n2)c(O)c1	none (no result: D1 allo mod)
COC(=O)c1ccc(S(=O)(=O)N(Cc2cc3cc4c(cc3[nH]c2=O)OCO4)C2CCCCC2)cc1	none (no result: Cav3 T inh, DAT uptake mod, PostGolgi ctrl, PostGolgi yeast)
CSc1cc(-c2ccc(Cl)cc2)c(C(=O)NN)s1	DAT uptake mod 3.2 (no result: D1 allo mod)
O=C(NCc1ccco1)c1ccc(CN2CCOCC2)cc1	none
CC(C)C(=O)Nc1cccc(C(=O)Nc2nnc(C(C)C)s2)c1	none (no result: PLAP act, D1 allo mod, PostGolgi ctrl, PostGolgi yeast)
O=C(Cn1cnc2c(nnn2-c2ccc(F)cc2)c1=O)N1CCCC1	none
C=CCOc1c(CNc2nccs2)cccc1OCC	PostGolgi yeast 33
COC(=O)N1[C@H](C)C=C[C@]1(Cc1ccccc1)C(=O)O	none (no result: PLAP act, D1 allo mod, PostGolgi ctrl, PostGolgi yeast)
Cc1ccc(/C(O)=C2\C(=O)C(=O)N(c3cc(C)on3)C2c2cccc(Br)c2)cc1 (stereo not drawn)	Cav3 T inh -3.74
CCCCCCOC(=O)C(C#N)c1nc2ccccc2nc1N1CCN(CC)CC1 (stereo not drawn)	D1 allo mod -4.1
CCC(C)(C)n1nnnc1CN(Cc1ccc(Cl)cc1)Cc1ccco1	none (no result: Cav3 T inh, DAT uptake mod, D1 allo mod)
O=C(CN1CCC(n2nnc3cc(F)ccc32)CC1)NC1CC1	none (no result: DAT uptake mod)
COC(=O)C1=C(N)Oc2cc(C)n(C)c(=O)c2C1c1ccc(Cl)c(Cl)c1 (stereo not drawn)	PostGolgi ctrl 45.5
O=C(O)c1ccc(-c2noc(-c3ccccc3C(F)(F)F)n2)cc1	none (no result: PLAP act, D1 allo mod, PostGolgi ctrl, PostGolgi yeast)
On1c2c(c3c4nonc4ccc31)CCCC2	Cav3 T inh -5.84 (no result: PLAP act, D1 allo mod, PostGolgi ctrl, PostGolgi yeast)
COC(=O)C(C)Sc1snnc1-c1ccccc1 (stereo not drawn)	none (no result: D1 allo mod)
Nn1c(Nc2ccccc2)nc2sc3c(c2c1=O)CCC3	DAT uptake mod 3.7, PostGolgi ctrl 31
CSc1nc(C)cc(-c2cc(C(=O)Nc3ccccc3)on2)n1	none (no result: PLAP act, D1 allo mod, PostGolgi ctrl, PostGolgi yeast)
COc1ccc2c(c1)c(=O)cc(C)n2CC(=O)NCc1ccco1	none
CCC(C)n1c(C)nc2c(c1=O)c1nc3ccccc3nc1n2-c1ccc2c(c1)OCCO2 (stereo not drawn)	D1 allo mod -5.3 (no result: Cav3 T inh, DAT uptake mod, PostGolgi ctrl, PostGolgi yeast)
O=C(CCSc1ccc(Cl)cc1)NC12CC3CC(CC(C3)C1)C2	PostGolgi ctrl 42.6 (no result: D1 allo mod)
COc1cc2[nH]c(=O)n(CCCCCC(=O)N3CC=C(c4ccccc4)CC3)c(=O)c2cc1OC	none (no result: D1 allo mod)
CC(=O)Nc1c(C(=O)c2ccccc2)oc2ccccc12	D1 allo mod 6
CS(=O)(=O)N(CC(=O)N/N=C/c1cc([N+](=O)[O-])ccc1Cl)c1ccccc1	DAT uptake mod 2 (no result: Cav3 T inh, D1 allo mod)
CC(C)n1c(N2CCN(CC(=O)NCc3cccs3)CC2)nc2ccccc21	PLAP act 2
CCCn1c(SCC(=O)NC(=O)Nc2ccc(C)cc2C)n[nH]c1=O	none
Cc1ccc(Cn2nnc3c(=O)[nH]c(C4CCCN(C(=O)Nc5ccc(F)cc5F)C4)nc32)cc1 (stereo not drawn)	DAT uptake mod 3.2 (no result: D1 allo mod)
O=C1CCC(=O)N1OCCCCOc1ccccc1	none (no result: PLAP act)

Compound activity (PubChem BioAssay)
